DT40 TDP1 CPT: growth inhibition of DT40 Tdp1-/-;hTDP1 cells with camptothecin (screen for TDP1 inhibitors); Potency, µM (titrated, usually from 46.2 µM), for the others: top-dose activity change, negative = growth inhibition, hits mostly inhibitors; chicken DT40 Tdp1-/-;hTDP1 cells + 20 nM CPT, ATP luminescence, 48 h; AID 686979; 12% of 420,000 active; also: % is scaled to controls: 0 for no effect and ±100 for the full control effect; nearly all actives have a fitted effect of over 55% in size
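Chicken DT40 Tdp1-/- cells stably complemented with human TDP1 were seeded at 400 cells/well in medium containing 20 nM camptothecin, exposed to pin-transferred compounds, and grown at 37 °C for at least 48 hr. Viability was read as ATP luminescence.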
HepG2 viability: counter-screen for TGF-b inhibitors: cytotoxicity in HepG2 cells | 0.76% of 410,000 active | Potency, µM (titrated, usually from 46.1 µM), inactives show at the top dose activity change, negative = cytotoxicity, usual class: cytotoxic | HepG2 CAGA-GFP viability, ATP luminescence, 18 h
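CellTiter-Glo luminescence gave cytotoxicity after 18 hours at 37 degrees C. The cells were HepG2 CAGA-GFP in 1% FBS DMEM, stimulated with 500 pg/mL TGF-beta after compound addition. %Activity was normalised to no-cell wells (complete cell-killing) and DMSO (no toxicity), and curves were fitted and classified.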
TDP1 cell noCPT: qHTS for Inhibitors of human tyrosyl-DNA phosphodiesterase 1 (TDP1): qHTS in cells in absence of CPT; AID 686978, 2013; DT40 Tdp1-/- hTDP1 cells, no CPT, ATP luminescence, 48 h; Potency, µM (doses to about 46.2 µM), inactives show top-dose activity change, negative = growth inhibition, usual class: inhibitors; 15% of 420,000 active; also: % is scaled to controls: 0 for no effect and ±100 for the full control effect; nearly all actives have a fitted effect of over 55% in size
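Chicken DT40 Tdp1-/- cells stably complemented with human TDP1 were seeded at 400 cells/well with DMSO in place of 20 nM camptothecin. After compound pinning, cells grew at least 48 hr at 37 °C; viability read by CellTiter-Glo luminescence.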
ATXN2 expr inh: ATXN2 expression inhibition; 0.72% of 360,000 active; Potency, µM (titrated, usually from 57 µM), inactives show at the top dose activity change, negative = inhibition, most hits filed as inhibitors; HEK-293 ATXN2-luciferase reporter, luminescence, 24 h; also: % is scaled to controls: 0 for no effect and ±100 for the full control effect; nearly all actives have a fitted effect of over 55% in size
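qHTS (up to 57 uM final) was run with 24 h compound exposure of reporter cells at 37 °C. Each well was multiplexed: SteadyGlo luminescence measured ATXN2-luciferase expression after a fluorogenic Gly-Phe-AFC viability readout (25 uM final).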
S2 tox: viability counter-screen for ATXN expression inhibitors; S2 cells (HEK-293 line with an ATXN2-luciferase reporter) viability, CellTiter-Fluor protease fluorescence, 24 h; Potency, µM (titrated, usually from 56.7 µM), hits mostly cytotoxic; 0.49% of 400,000 active; AID 651635; also: nearly all actives have a fitted effect of over 40% in size
TGFb SMAD3 inh: inhibitors of TGF-b signaling; Potency, µM (titrated, usually from 46.1 µM), for inactives: top-dose activity, negative = inhibition, most hits filed as inhibitors; HepG2 CAGA-GFP TGF-b/SMAD3 reporter, GFP fluorescence, 18 h; TGF-beta stimulated, 500 pg/mL final; 1.2% of 410,000 active; AID 588855; also: % is scaled to controls: 0 for no effect and ±100 for the full control effect; nearly all actives have a fitted effect of over 65% in size
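TGF-beta reporter screen: HEPG2 CAGA-GFP, 1% FBS, 500 pg/mL TGF-beta final, 18 h; per-cell GFP summed per well; curves fitted and categorized by class.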
The depositor's hits bear a star; i = inactive; u = inconclusive; x = no result given; [ ] = dose if it differs, or a comment. Compounds with a hit are over-represented: about 17% of the library has one in this group of screens. Calls follow the shape of the dose curve; as a rule, active = well fitted curve in the direction sought with a large enough effect; inconclusive = small, poorly fitted or top-dose-only effect, or another doubt; inactive = no such curve, though single readings can be large; an effect the other way counts as inactive or inconclusive. Potency is read from the fitted curve at half-maximal effect.

SMILES	DT40 TDP1 CPT	HepG2 viability	TDP1 cell noCPT	ATXN2 expr inh	S2 tox	TGFb SMAD3 inh
c1ccc(Nc2ccnc(Nc3ccccc3)n2)cc1	u	-29.4%	20.6µM*	0.0%	u	u
COc1ccc(CN(C(=O)c2oc3ccccc3c2C)C2CCS(=O)(=O)C2)cc1 (centres undefined)	-0.9%	-1.3%	u	4.0%	i	-2.8%
COc1ccccc1NC(=O)COC(=O)c1cc2ccccc2cc1O	-21.5%	-45.9%	0.4%	-4.0%	i	8.4%
Fc1ccc2cnc(-c3ccccc3)c(-c3cc(C(F)(F)F)cc(C(F)(F)F)c3)c2c1	u	-36.9%	16.4µM*	u	x	u
COc1ccc(CCNC(=O)c2cccnc2Cl)cc1OC	-13.7%	6.6%	-25.2%	x	i	-13.4%
Cc1ccc(NC(=S)NCc2ccc3c(c2)OCO3)c(C)c1	u	-0.1%	20.6µM*	4.8%	i	-5.4%
O=C(COc1ccc(S(=O)(=O)N2CCOCC2)cc1)NCCc1ccc(Cl)cc1	u	-18.4%	18.4µM*	x	i	-1.6%
COc1ccc([C@@H]2[C@@H](O)[C@H](O)[C@@H](C)N2C)cc1OC	-20.4%[9.04 µM]	x	-15.7%[9.04 µM]	x	x	x
COC(=O)N1[C@H](C)C=C[C@]1(Cc1ccccc1)C(=O)OC	-13.3%	-2.8%	-5.2%	1.1%	i	12.7%
CC1CCN(C(=O)Cn2cnc3c2c(=O)n(C)c(=O)n3C)c2ccccc2S1 (centres undefined)	u	-0.2%	18.4µM*	-5.8%	i	3.1%
O=c1c2c3c(sc2n(Cc2ccc(F)cc2Cl)c(=O)n1-c1ccc(Cl)cc1)CCC3	-12.1%	0.9%	-11.3%	8.2%	i	12.3%
CCc1nc(SCC(=O)Nc2ccc(N(CC)CC)cc2)n[nH]1	-7.5%	20.8%	-9.7%	3.6%	i	11.4%
COc1ccc(OCc2csc(N)n2)cc1	14.9%	2.5%	-13.3%	13.0%	i	-21.0%
c1ccc(COc2ccc(-c3cc4nc(NCCOc5ccccc5)ccn4n3)cc2)cc1	23.1µM*	-47.7%	u	-6.8%	i	-0.4%
Cc1ccc(NS(=O)(=O)c2ccc(-n3cccn3)cc2)cc1C	u	1.5%	u	-6.4%	i	u
CCOC(=O)C1CCCN(S(=O)(=O)c2ccc(S(=O)(=O)N3CCCC3)cc2)C1 (centres undefined)	4.61µM*	2.4%	3.66µM*	-4.5%	i	7.5%
O=C(Cn1ccc(NC(=O)OCc2ccccc2)nc1=O)NCCc1ccccn1	1.9%	-7.3%	3.0%	6.8%	i	-2.4%
O=C(Nc1nc2c(F)cc(F)cc2s1)c1ccc(S(=O)(=O)N2CCc3ccccc32)cc1	25.9µM*	-18.0%	u	-31.1%	i	u
Cc1nc(C(=O)NNC(=O)c2c(-c3c(Cl)cccc3Cl)noc2C)cs1	u	-26.4%	16.4µM*	-33.3%	u	u
CC(=O)c1c(C)nc2ccc([N+](=O)[O-])cc2c1-c1ccccc1	u	2.3%	u	-5.7%	i	0.0%
COc1ccc(NC(=O)c2sc(Cl)nc2-c2ccccc2)cc1	u	17.0%	u	-9.4%	i	-18.8%
Cc1ccc(S(=O)(=O)N(CC(=O)N2CCc3ccccc3C2)c2ccc(C)c(C)c2)cc1	16.4µM*	-9.6%	18.4µM*	-30.2%	u	u
Cn1cc(CNCc2ccc(OC(F)(F)F)cc2)c(-c2ccc3c(c2)OCCO3)n1	7.31µM*	-52.0%	2.59µM*	x	u	u

Screening data from PubChem BioAssay.
